IL-1B inflam inh = inhibitors of inflammasome signaling (IL-1 beta secretion). 4.7% of 360,000 active. AID 743279. THP-1 LPS/ATP IL-1B secretion, AlphaLISA, 16 h; stronger effect = lower value. activity change, % at 57.5 µM; in the data active = activity change below about -50%; inconclusive = mostly about -30% to -49%
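Secreted IL-1B measured by AlphaLISA bead assay after 16 h compound exposure of THP-1 cells; compounds (final up to 57.5 uM) added 1 h before LPS (250 ng/mL) and ATP (1.25 mM) stimulation; lower signal means less secretion.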
KB-3-1 tox = KB-3-1 parental cell cytotoxicity. KB-3-1 viability, CellTiter-Glo ATP luminescence, 72 h. Potency, µM (titrated, usually from 46.1 µM), actives largely listed as cytotoxic. 1.4% of 400,000 active; note: nearly all actives have a fitted effect of over 60% in size
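Luminescent ATP read-out (CellTiter-Glo) measures survival of drug-naive KB-3-1 cells after 72 h compound exposure at 37 °C. Titration series was screened from lowest to highest concentration, with DMSO vehicle plates as background controls.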
SW480 rerep = induces DNA re-replication in SW480 colon adenocarcinoma cells | SW480 DNA re-replication, Hoechst DNA content imaging, 48 h | Potency, µM (titrated, usually from 46.1 µM), actives largely listed as activators | 1.8% of 340,000 active | AID 624297; note: nearly all actives have a fitted effect of over 55% in size
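Image-based read-out: total Hoechst fluorescence of nuclei (405 nm excitation, 500-530 nm emission), with hits raising the fraction of high-intensity nuclei. SW480 colon cells incubated 48 hr with compounds at 37 C.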
KB-V1 MDR tox = KB-V1 MDR subline cytotoxicity. KB-V1 MDR cells viability, CellTiter-Glo, 72 h. Potency, µM (series often up to 46.1 µM), most hits filed as cytotoxic. 3.4% of 400,000 active; note: nearly all actives have a fitted effect of over 60% in size
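KB-V1 cells (P-gp-expressing MDR subline of KB-3-1) in phenol-red-free DMEM with 10% FBS were exposed to library compounds over a concentration series for 72 h at 37 degrees C. Viability read by CellTiter-Glo luminescence; concentration-effect curves fitted after normalization.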
MCF10A rereplic = induces DNA re-replication in MCF 10a normal breast cells; MCF 10A DNA re-replication, Hoechst nuclear intensity, 48 h; Potency, µM (highest dose often 46.1 µM), actives largely listed as activators; 2.9% of 350,000 active; AID 624296; note: nearly all actives have a fitted effect of over 50% in size
A number is an active result; n = inactive; u = inconclusive; x = not tested or not shown; ! = a repeat was not active; [ ] = dose if it differs, or a comment. An excerpt weighted towards active compounds, which were near 9.9% of everything screened. Unless noted, calls come from the whole dose curve; as a rule, active = well fitted curve in the direction sought with a large enough effect; inconclusive = small, poorly fitted or top-dose-only effect, or another doubt; inactive = no such curve, though single readings can be large; an effect the other way counts as inactive or inconclusive.

SMILES	IL-1B inflam inh	KB-3-1 tox	SW480 rerep	KB-V1 MDR tox	MCF10A rereplic
O=c1[nH]c(=O)n(-c2ccc(Cl)cc2)c(O)c1C=Nc1ccc(S(=O)(=O)Nc2nccs2)cc1	n	n	n	n	n
C[C@H]1COC(=O)[C@H](Cc2ccc(F)cc2)CC/C=C/C[C@@H](CC(=O)N(CCO)Cc2ccccc2)C(=O)N1	n	n	n	n	u
C[C@]12CCC3C(CC[C@H]4C[C@@H](O)CC[C@]34C)[C@H]1C=CC2=O (stereo not given in full)	n	u	u	u	u
COCCCn1c(-c2ccc(OC)cc2)cc(C(=O)NC2CCCCCCC2)c1C	-53	u	u	n	u
COC(=O)C1=C(C)NC(C)=C(C(=O)OC)C1c1ccccc1[N+](=O)[O-]	n	n	u	8.2µM!	u
CCCC(C)(COC(N)=O)COC(N)=O	x	x	n	x	n
COc1ccc(OC)c(N2Cc3ccccc3C2=N)c1	n	n	n	n	n
Cc1ccc(-n2c(/C=C/c3ccccc3)nc3ccccc3c2=O)cc1Cl	x	n	x	n	x
CC(=O)OC1CC(OC2C(O)CC(OC3C(O)CC(OC4CCC5(C)C(CCC6C5CC(O)C5(C)C(C7=CC(=O)OC7)CCC65O)C4)OC3C)OC2C)OC(C)C1OC1OC(CO)C(O)C(O)C1O (stereo not given)	-66	u	1.8µM	0.92µM!	0.18µM
O=C1CC(c2ccccc2Br)c2c(c3ccccc3oc2=O)O1 (stereo not given)	x	n	x	n	x
COC(=O)C1=C(c2ccc(OC(F)(F)F)cc2)C[C@@H]2CC[C@H]1N2C(=O)NC(C)C	n	n	n	n	n
N[C@@H](Cc1cc(Br)c(O)c(Br)c1)C(=O)O	x	x	n	x	18µM
NP(N)(=O)NC(=O)c1ccc(F)cc1	x	x	n	x	n
O=C1/C(=C\c2ccc(Cl)c(Cl)c2)N2CCC1CC2	-79	n	n	n	u
CCC1OC(=O)CC(O)C(C)[C@@H](O[C@@H]2OC(C)[C@H](O[C@@H]3C[C@@](C)(O)C(O)C(C)O3)C(N(C)C)C2O)[C@H](CC=O)CC(C)C(=O)/C=C/C(C)=C/[C@@H]1COC1OC(C)C(O)C(OC)[C@@H]1OC (stereo not given in full)	x	x	n	x	n
CCCCCl	x	x	n	x	n
CC(=O)O[C@H]1C(=O)[C@@]2(C)C([C@H](OC(=O)c3ccccc3)[C@]3(O)C[C@H](OC(=O)[C@H](O)[C@@H](NC(=O)Cc4ccccc4)c4ccccc4)C(C)=C1C3(C)C)[C@]1(OC(C)=O)CO[C@@H]1C[C@@H]2O (stereo not given in full)	n	0.0073µM	4.61µM	u	u
Oc1c(Cl)cccc1Cc1cc(Cl)cc(Cl)c1O	u	u	n	u	12µM
CCOC(=O)[C@]12Cc3cc(C)ccc3[C@H]1N(C1CCCCC1)C(=O)c1ccccc12	-111	1.6µM	x	2.6µM	x
CNc1ccc2oc(C[C@H]3O[C@@]4(CC[C@H]3C)O[C@H]([C@H](C)C(=O)c3ccc[nH]3)[C@H](C)C[C@H]4C)nc2c1C(=O)O	n	4.1µM	u	3.7µM	4.6µM
Cc1cccc(OCC(=O)N2CCN(Cc3cc(=O)n4nc(-c5ccccc5Cl)sc4n3)CC2)c1	x	n	x	n	x
Cc1ccc2c(c1)[C@H]1[C@H](CO2)[C@H](c2ccccc2)[C@]2(C)C(=O)N(CC3CCCO3)CC(=O)N12 (stereo not given in full)	n	n	u	n	n
CC(C)(C)N1CC(C(=O)c2ccccc2)C1c1ccccc1 (stereo not given)	-80	n	n	16µM	n
CCOC(=O)[C@]12Cc3cc4c(cc3[C@H]1N(Cc1ccccc1)C(=O)c1ccccc12)OCO4	n	u	n[9.22 µM]	u	n
Nc1ccccc1-[n+]1c(-c2ccccc2)cc(-c2ccccc2)cc1-c1ccccc1	-95.6	u	n	u	n
SMILES	IL-1B inflam inh	KB-3-1 tox	SW480 rerep	KB-V1 MDR tox	MCF10A rereplic
C[C@]12CC[C@H](O)C[C@H]1CC[C@@H]1[C@@H]2C[C@@H](O)[C@]2(C)[C@@H](C3=CC(=O)OC3)CC[C@]12O	-66	1.3µM	u	1.6µM	u
CC(C)N(C(=O)CCl)c1ccccc1	-51	u	u	u	u
CCN(CCCl)c1cc(CN(C)C)cc(NC(=O)c2ccc(C(=O)Nc3cc(CN(C)C)cc(N(CC)CCCl)c3)cc2)c1	-94	0.52µM	u	n	n
CCOP(=O)(OCC)C(C)(C)NC(=O)C(Cl)(Cl)Cl	n	n	n	n	n[0.0737 µM]
CN1CSC(=S)N(C)C1	-95	u	u	u	n
COC(=O)C1=C(c2ccc(-c3ccccc3)c(F)c2)C[C@@H]2CC[C@H]1N2C(=O)N1CCCCC1	n	n	n[9.22 µM]	u	u
Cn1cc(C(=O)OCC(=O)Nc2ccccc2)c2ccccc21	n	n	n	21µM	n
Cc1ccc(-c2cc(-c3ccccc3)cc(-c3ccccc3)[n+]2-c2ccc(C(=O)O)cc2)cc1	n	n	u	n	n
C[C@]12CC[C@H](OS(=O)(=O)O)CC1=CCC1C2CC[C@]2(C)C(=O)CC[C@@H]12 (stereo not given in full)	x	x	n	x	n
CN1CCN(C(=O)CCc2ccc(S(=O)(=O)NC3CCCCC3)cc2)CC1	n	n	n	n	u

High-throughput results: PubChem, National Center for Advancing Translational Sciences (NCATS)
